Measured values: PubChem BioAssay (EPA / NIEHS)
Values joined by “and” are separate entries in the source; they are usually repeats but may differ in a detail not shown here. Equal values may be shown once. Records with an inconclusive call do not appear. A structure can be active in one record and inactive in another. Active and inactive are the calls of the source. Rule for the calls: active = hit-call score of the fitted dose curve at least 0.9, where 1 is the maximum; inconclusive = response in the unintended direction; inactive = score below 0.9.

What was measured:
[1] = LTEA_HepaRG_LDH_cytotoxicity: Cytotoxicity Assessment in the Life Technologies and Expression Analysis (LTEA) Assay (AID 2283563);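 for AC50: LDH activity released into spent culture medium as a marker of cell death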
Outline: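 Spent-medium LDH after 48 h chemical exposure of HepaRG cells in serum-free induction medium; eight concentrations, half-log dilutions from 100 uM, duplicate wells, fitted upward relative to 0.5% DMSO.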

[2] = ATG_XTT_Cytotoxicity: Cytotoxicity Assessment in the Attagene TRANS-FACTORIAL HepG2 Assay (AID 2283584);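 for AC50: XTT signal for cell number as viability in transfected HepG2 cells; cells exposed to compound for 24 h before reading; active means loss of viability signal versus DMSO baseline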
Outline: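 24 h chemical exposure of reporter-transfected HepG2; XTT signal loss vs DMSO indicates cytotoxicity.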

[3] = TOX21_p53_BLA_p3_viability: Viability Assessment in the Tox21 HCT-116 p53 Agonism Beta-lactamase Assay, Phase 3 (AID 2283593);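 note: cells exposed to compound for 16 h before reading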
Outline: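 HCT-116 cells (4000/well) rested 5 h at 37C, then got DMSO compounds by pin tool (217-fold dilution) for 16 h at 37C, 5% CO2. After the bla read, CellTiter-Glo was added and luminescence read at 30 min, room temperature.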

[4] = TOX21_p53_BLA_p4_viability: Viability Assessment in the Tox21 HCT-116 p53 Agonism Beta-lactamase Assay, Phase 4 (AID 2283597);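 note: hits lower the luminescence signal meaning cytotoxicity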
Outline: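 In this multiplexed secondary endpoint, HCT116 cells (4000 per well, compound at 5 h, 16 h treatment) received CellTiter-Glo after the beta-lactamase read. Luminescence after 30 min RT reflects ATP, and falling signal marks cytotoxicity.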

[5] = TOX21_p53_BLA_p5_viability: Viability Assessment in the Tox21 HCT-116 p53 Agonism Beta-lactamase Assay, Phase 5 (AID 2283600)
Outline: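 Here cell health was gauged by ATP levels in wells holding 4000 cells, each treated 16 h with DMSO-delivered compounds at 217-fold dilution; reduced luminescence marked toxicity.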

[6] = target: Cellular tumor antigen p53 (Homo sapiens) (UniProt P04637); test: TOX21_p53_BLA_p2_ratio: Tox21 HCT-116 p53 Agonism Beta-lactamase Assay, Ratio, Phase 2 (AID 2283592)
Outline: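 DMSO-normalized, positive-direction endpoint derived from the 460 nm/530 nm FRET ratio in HCT116 p53 beta-lactamase reporter cells exposed 16 h at 37C and loaded with CCF4-AM for 2 h.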

[7] = target: Cellular tumor antigen p53 (Homo sapiens) (UniProt P04637); test: TOX21_p53_BLA_p3_ratio: Tox21 HCT-116 p53 Agonism Beta-lactamase Assay, Ratio, Phase 3 (AID 2283596)
Outline: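 Cells were seeded at 4000/well, rested 5 h at 37C, then dosed with DMSO compound solutions (217-fold dilution) for 16 h. CCF4-AM substrate was loaded for 2 h at room temperature, and the 460/530 nm emission ratio was fitted for gain of signal versus DMSO.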

[8] = target: Cellular tumor antigen p53 (Homo sapiens) (UniProt P04637); test: TOX21_p53_BLA_p4_ratio: Tox21 HCT-116 p53 Agonism Beta-lactamase Assay, Ratio, Phase 4 (AID 2283601)
Outline: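 HCT116 cells carrying an inducible beta-lactamase reporter were plated at 4000 cells/well, rested 5 h, then exposed to compounds in DMSO (217-fold dilution) for 16 h at 37C. CCF4-AM substrate was loaded 2 h at room temperature; 460/530 nm emission ratio scored gain-of-signal versus DMSO.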

[9] = target: Cellular tumor antigen p53 (Homo sapiens) (UniProt P04637); test: TOX21_p53_BLA_p5_ratio: Tox21 HCT-116 p53 Agonism Beta-lactamase Assay, Ratio, Phase 5 (AID 2283599)
Outline: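 HCT-116 cells carrying a p53-inducible beta-lactamase reporter were seeded at 4000 cells/well and dosed after 5 h with compound in DMSO (217-fold dilution). After 16 h at 37C, CCF4-AM substrate was added for 2 h, and the 460/530 nm emission ratio was scored as gain-of-signal versus DMSO.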

[10] = TOX21_p53_BLA_p2_viability: Viability Assessment in the Tox21 HCT-116 p53 Agonism Beta-lactamase Assay, Phase 2 (AID 2283591);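 note: compound exposure lasted 16 h at 37 °C; actives lower the ATP signal meaning cytotoxicity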
Outline: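 HCT-116 p53-bla cells (4000/well) rested 5 h at 37C, then received compounds in DMSO (217-fold dilution) for 16 h at 37C, 5% CO2. After the CCF4 read, CellTiter-Glo was added; ATP luminescence was read after 30 min at room temperature.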

Chain of Cellular tumor antigen p53 (Homo sapiens) (P04637 whole entry, looked up): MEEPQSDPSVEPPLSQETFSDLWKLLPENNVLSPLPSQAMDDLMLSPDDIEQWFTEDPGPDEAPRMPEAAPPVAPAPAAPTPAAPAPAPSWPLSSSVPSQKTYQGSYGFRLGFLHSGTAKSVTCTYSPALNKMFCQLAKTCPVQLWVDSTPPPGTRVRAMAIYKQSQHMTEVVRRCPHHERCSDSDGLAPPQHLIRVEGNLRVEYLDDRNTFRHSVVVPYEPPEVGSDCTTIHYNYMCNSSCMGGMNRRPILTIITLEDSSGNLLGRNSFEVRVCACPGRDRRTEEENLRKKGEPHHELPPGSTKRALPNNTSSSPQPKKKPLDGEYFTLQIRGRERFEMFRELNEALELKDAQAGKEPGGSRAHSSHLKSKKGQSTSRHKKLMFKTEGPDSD

Structure (SMILES): O=C1NS(=O)(=O)c2ccccc21
- outcome [1]: inactive
- outcome [2]: inactive

Structure (SMILES): NNC(=O)CCCCC(=O)NN
- outcome [2]: inactive

Structure (SMILES): CC(C)c1c(C(=O)Nc2ccccc2)c(-c2ccccc2)c(-c2ccc(F)cc2)n1CC[C@@H](O)C[C@@H](O)CC(=O)O
- outcome [2]: inactive

Structure (SMILES): O=C(O)CN(CCCN(CC(=O)O)CC(=O)O)CC(=O)O
- outcome [2]: inactive

Structure (SMILES): CN(C)CCOC(c1ccccc1)c1ccccc1
- outcome [1]: inactive
- outcome [2]: inactive
- outcome [3]: inactive
- outcome [4]: inactive
- outcome [5]: inactive

Structure (SMILES): CCCCCCCCCCCCOS(=O)(=O)O
- outcome [1]: inactive

Structure (SMILES): Nc1ccn([C@@H]2O[C@H](CO)[C@@H](O)C2O)c(=O)n1 (stereo not given in full)
- outcome [2]: inactive

Structure (SMILES): O=C(CCCN1CCC(O)(c2ccc(Cl)cc2)CC1)c1ccc(F)cc1
- AC50 [1]: 73.6 µM (active)
- outcome [2]: inactive
- outcome [6]: inactive
- outcome [3]: inactive
- outcome [7]: inactive
- outcome [4]: inactive
- outcome [5]: inactive
- outcome [8]: inactive

Structure (SMILES): CCCCN(C)C
- outcome [2]: inactive

Structure (SMILES): C/C=C/C(=O)C1=C(C)CCCC1(C)C
- outcome [2]: inactive

Structure (SMILES): CCCCC=O
- outcome [1]: inactive
- outcome [2]: inactive

Structure (SMILES): CCCCC(CC)C(=O)O (stereo not given)
- outcome [1]: inactive
- outcome [2]: inactive

Structure (SMILES): COc1ccc(C#N)cc1
- outcome [2]: inactive

Structure (SMILES): CC(=O)Nc1ccc(O)cc1
- outcome [1]: inactive
- outcome [2]: inactive

Structure (SMILES): O=C1c2ccc(O)c(O)c2C(=O)c2c(O)ccc(O)c21
- outcome [2]: inactive

Structure (SMILES): Oc1cc2ccccc2cc1O
- outcome [2]: inactive

Structure (SMILES): Cc1[nH]nc2c1N=C(c1ccccc1Cl)c1cc([N+](=O)[O-])ccc1N2
- AC50 [1]: 61.4 µM (active)
- outcome [2]: inactive

Structure (SMILES): C=CC(=O)OCCN(CC)CC
- outcome [2]: inactive

Structure (SMILES): CC1CCC(CO)CC1 (stereo not given)
- outcome [2]: inactive

Structure (SMILES): CN(Cc1cnc2nc(N)nc(N)c2n1)c1ccc(C(=O)N[C@@H](CCC(=O)O)C(=O)O)cc1
- outcome [1]: inactive
- outcome [2]: inactive

Structure (SMILES): O=C1C=CC(=O)N1c1cccc(N2C(=O)C=CC2=O)c1
- outcome [2]: inactive

Structure (SMILES): OCC(CO)(CBr)CBr
- outcome [1]: inactive

Structure (SMILES): CCCCCCCCC(C)=O
- outcome [2]: inactive

Structure (SMILES): CCCCc1oc2ccccc2c1C(=O)c1cc(I)c(OCCN(CC)CC)c(I)c1
- AC50 [1]: 57 µM (active)
- outcome [2]: inactive
- outcome [6]: inactive
- AC50 [3]: 32.3 µM (active) and 51.8 µM (active)
- outcome [3]: inactive
- outcome [7]: inactive
- AC50 [4]: 31.3 µM (active) and 50.9 µM (active) and 23 µM (active)
- outcome [9]: inactive
- outcome [5]: inactive
- AC50 [8]: 64.9 µM (active)
- outcome [8]: inactive

Structure (SMILES): Cc1ccc(N=Nc2c(O)ccc3ccccc23)c(C)c1
- outcome [2]: inactive

Structure (SMILES): CCOC(=O)c1nc(C(Cl)(Cl)Cl)n(-c2ccc(Cl)cc2Cl)n1
- outcome [2]: inactive

Structure (SMILES): CC1CNCC(C)O1 (stereo not given)
- outcome [2]: inactive

Structure (SMILES): CCCCCCCC(OC)OC
- outcome [2]: inactive

Structure (SMILES): O=C(c1ccccc1)c1ccccc1
- outcome [1]: inactive
- outcome [2]: inactive
- outcome [10]: inactive
- outcome [6]: inactive
- outcome [3]: inactive
- outcome [7]: inactive
- outcome [4]: inactive
- outcome [5]: inactive
- outcome [8]: inactive

Structure (SMILES): N=C(N)c1ccc(OCCCCCOc2ccc(C(=N)N)cc2)cc1
- AC50 [1]: 12 µM (active)
- outcome [2]: inactive

Structure (SMILES): CCCCCCCCCCCCCCC
- outcome [1]: inactive
- outcome [2]: inactive

Structure (SMILES): CCC(C)c1ccccc1O (stereo not given)
- outcome [1]: inactive
- outcome [2]: inactive

Structure (SMILES): CCCCCCCCCCCC
- AC50 [2]: 89.9 µM (active)

Structure (SMILES): Cc1cccc2c1ccc1ccccc12
- outcome [2]: inactive

Structure (SMILES): CCOC(OCC)C(=O)c1ccccc1
- outcome [2]: inactive

Structure (SMILES): Clc1ccc2c(Cl)ccnc2c1
- outcome [2]: inactive

Structure (SMILES): CC(C)CCOCCC(C)C
- outcome [2]: inactive

Structure (SMILES): Oc1ccc(Cc2ccccc2O)cc1
- outcome [2]: inactive
- outcome [10]: inactive
- outcome [6]: inactive
- outcome [3]: inactive
- outcome [7]: inactive
- outcome [4]: inactive

Structure (SMILES): OCCN1CN(CCO)CN(CCO)C1
- outcome [2]: inactive

Structure (SMILES): CCOC=O
- outcome [2]: inactive

Structure (SMILES): COc1cccc(O)c1
- outcome [2]: inactive

Structure (SMILES): CCc1cccc(CC)c1NC(=O)C(=O)O
- outcome [2]: inactive

Structure (SMILES): C=Cc1ccc(O)c(OC)c1
- outcome [2]: inactive

Structure (SMILES): C=CC(=C)CC/C=C(\C)CCC=C(C)C
- outcome [2]: inactive

Structure (SMILES): O=S(=O)(c1ccc(OCc2ccccc2)cc1)c1ccccc1O
- outcome [2]: inactive

Structure (SMILES): COC(O)c1ccccc1 (stereo not given)
- outcome [2]: inactive

Structure (SMILES): CCOC=C(C(=O)OCC)C(=O)OCC
- outcome [2]: inactive

Structure (SMILES): c1cc[nH]c1
- outcome [2]: inactive

Structure (SMILES): C=COC(=O)C(C)(C)CCCCCC
- outcome [2]: inactive

Structure (SMILES): COCC1CCC(CO)CC1 (stereo not given)
- outcome [2]: inactive

Structure (SMILES): CC1CCC(C(=O)O)CC1 (stereo not given)
- outcome [2]: inactive

Structure (SMILES): CCCCCc1ccc(O)cc1
- outcome [2]: inactive

Structure (SMILES): CC(C)(c1ccc(Oc2ccc(N)cc2)cc1)c1ccc(Oc2ccc(N)cc2)cc1
- AC50 [2]: 48.6 µM (active)

Structure (SMILES): CC[N+](CC)(CC)Cc1ccccc1
- outcome [2]: inactive

Structure (SMILES): CCO[Si](CCC1CCC2OC2C1)(OCC)OCC (stereo not given)
- outcome [2]: inactive

Structure (SMILES): Cc1ccccc1OCC(=O)O
- outcome [2]: inactive

Structure (SMILES): CC(C)[C@@H]1CC[C@@H](C)C[C@H]1O
- outcome [2]: inactive

Structure (SMILES): COC1=CC(=O)C[C@@H](C)[C@]12Oc1c(Cl)c(OC)cc(OC)c1C2=O
- outcome [2]: inactive

Structure (SMILES): Oc1c(Cl)cc(Cl)cc1Sc1cc(Cl)cc(Cl)c1O
- AC50 [2]: 41.5 µM (active)
- AC50 [10]: 43.1 µM (active) and 23.4 µM (active) and 76.2 µM (active)
- outcome [10]: inactive
- AC50 [3]: 73.1 µM (active) and 36.2 µM (active) and 1.49 µM (active)
- outcome [3]: inactive
- AC50 [5]: 82 µM (active) and 85.7 µM (active)
- outcome [5]: inactive

Structure (SMILES): Cn1sccc1=O
- outcome [2]: inactive

Structure (SMILES): CCCCCCCCCCCC[N+](C)(C)Cc1ccccc1
- AC50 [2]: 24.2 µM (active) and 31.9 µM (active)

Structure (SMILES): CCc1cccc(CC)c1N(COC)C(=O)CS(=O)(=O)O
- outcome [2]: inactive

Structure (SMILES): O=S(=O)(O)c1ccccc1
- outcome [2]: inactive

Structure (SMILES): C=C(c1ccc(C(=O)O)cc1)c1cc2c(cc1C)C(C)(C)CCC2(C)C
- AC50 [2]: 25.3 µM (active)

Structure (SMILES): O=C1Cc2ccccc2N1c1c(Cl)cccc1Cl
- outcome [2]: inactive

Structure (SMILES): O=C(NCc1ncc(C(F)(F)F)cc1Cl)c1c(Cl)cccc1Cl
- outcome [2]: inactive

Structure (SMILES): CCCCCCCCCCCC(=O)O
- outcome [2]: inactive

Structure (SMILES): Cc1ccccc1C(OCCN(C)C)c1ccccc1 (stereo not given)
- outcome [2]: inactive
- outcome [10]: inactive
- outcome [6]: inactive
- outcome [3]: inactive
- outcome [7]: inactive
- outcome [4]: inactive

Structure (SMILES): CCN(CCC#N)c1ccccc1
- outcome [2]: inactive

Structure (SMILES): O=C1OC2(c3ccccc31)c1cc(I)c(O)c(I)c1Oc1c2cc(I)c(O)c1I
- outcome [2]: inactive
- outcome [10]: inactive
- AC50 [6]: 78.6 µM (active)
- outcome [6]: inactive
- outcome [3]: inactive
- AC50 [7]: 87.3 µM (active)
- outcome [7]: inactive
- AC50 [4]: 58.1 µM (active)
- outcome [4]: inactive
- outcome [5]: inactive
- AC50 [8]: 73.9 µM (active)
- outcome [8]: inactive
